# Measurements: ChEMBL document CHEMBL3433997, “St. Jude Leishmania screening dataset” (2016)
# “And” between values parts separate entries of the source, which are not always exact repeats. Equal entries are not always repeated.
# Experiments:
# Format in all cases: functional
# [1] = molecular target: Solute carrier family 2, facilitated glucose transporter member 1 (Homo sapiens) (UniProt P11166); test: ST_JUDE_LEISH: Cytotoxicity at 2uM final concentration against transgenic Leishmania Mexicana promastigotes LmGLUT1 that are glucose transport deficient and complemented with the human glucose transporter GLUT1. Activity is measured by DNA content using SYBR green in vitro
# [2] = molecular target: Hexose transporter 1 (Plasmodium falciparum) (UniProt O97467); test: ST_JUDE_LEISH: Cytotoxicity at 2uM final concentration against transgenic Leishmania Mexicana promastigotes LmPfHT that are glucose transport deficient and complemented with the Plasmodium falciparum hexose transporter. Activity is measured by DNA content using SYBR green in vitro
# [3] = molecular target: Glucose transporter (Leishmania mexicana) (UniProt O61059); test: ST_JUDE_LEISH: Cytotoxicity at 2uM final concentration against transgenic Leishmania Mexicana promastigotes LmGT2 that are glucose transport deficient and complemented with the L. Mexicana glucose transporter 2. Activity is measured by DNA content using SYBR green in vitro
# Sequence of Solute carrier family 2, facilitated glucose transporter member 1 (Homo sapiens) (P11166 whole entry): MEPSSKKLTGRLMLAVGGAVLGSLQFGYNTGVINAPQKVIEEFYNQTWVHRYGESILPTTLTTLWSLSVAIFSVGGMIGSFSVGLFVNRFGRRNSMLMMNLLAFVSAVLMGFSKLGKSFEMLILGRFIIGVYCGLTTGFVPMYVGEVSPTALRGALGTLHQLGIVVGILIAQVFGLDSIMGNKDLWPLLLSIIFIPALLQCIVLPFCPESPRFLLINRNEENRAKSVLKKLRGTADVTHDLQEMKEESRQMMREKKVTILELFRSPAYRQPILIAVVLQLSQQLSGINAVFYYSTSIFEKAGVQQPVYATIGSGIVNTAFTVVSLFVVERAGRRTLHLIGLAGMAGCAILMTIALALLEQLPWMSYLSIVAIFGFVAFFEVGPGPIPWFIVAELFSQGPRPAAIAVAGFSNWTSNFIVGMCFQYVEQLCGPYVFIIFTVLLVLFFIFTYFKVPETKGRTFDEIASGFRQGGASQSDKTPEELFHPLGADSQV
SMILES,inhibition [1],inhibition [2],inhibition [3]
COc1ccc(O)cc1/C=N/Nc1ccnc2cc(Cl)ccc12,7.1%,5.98%,9.21%
CCCCOc1cc2ncc(C(=O)OCC)c(O)c2cc1OCCCC,0.09%,0.46%,-3.15%
COc1ccc(NC(=O)[C@H](Cc2ccccc2)Nc2nc(NCCN3CCCC3)ncc2C)cc1,1.71%,2.57%,3.02%
COc1ccc2nccc([C@@H](O)CN3CCC(NCCOc4c(C)cccc4F)CC3)c2c1,5.89%,3.49%,4.05%
Cc1ccc(NS(=O)(=O)c2ccc(-c3ccccc3)cc2)c(Cn2cnc(N3CCCNCC3)cc2=O)c1,4.14%,3.45%,-3.65%
O=C(NCCCCN1CCN(c2cccc3ccccc23)CC1)c1ccc(NC(=O)c2ccc(Cl)cc2)cc1,2.65%,2.81%,2.29%
CCCCCC(C)C(C)c1cc(OC(N)=O)c2c(c1)OC(C)(C)C=C2c1ccncc1 (stereo not given),-3.81%,-1.09%,-1.38%
COc1cccc(Nc2nc(Nc3cccc(C#N)c3)cc(-c3ccncc3)n2)c1,3.83%,4.95%,1.57%
Cc1ccc(CN2CCCN(Cc3cccc(NC(=O)c4cc5ccccc5s4)c3)CC2)cc1C,0.56%,0.71%,-0.17%
CCNc1cc(C(=O)N[C@@H](Cc2ccccc2)[C@H](O)CN[C@@H](C)c2ccccc2)cc(N2CCCC2=O)c1,1.35%,0.55%,1.24%
Cc1cc(N[C@@H](CC(C)C)C(=O)NCCOc2ccccc2)nc(NCC2CCCCC2)n1,3.08%,9.67%,6.41%
CC(C)(C(=O)Nc1ccc(N2CCC3(CCCN(CC4CC4)C3)CC2)c(Cl)c1)c1cccc(C(F)(F)F)c1,0.2%,-0.12%,1.72%
O=C(Nc1ccc(C(F)(F)F)cc1)c1cc(Br)cnc1NCCCn1ccnc1,-0.53%,-4.7%,-3.55%
COc1ccc(O)c(C(=O)c2cc(C(=O)NC3CCCCC3)c(=O)n(C3CCCCC3)c2)c1,5.33%,4.33%,3.2%
CCn1c(Cc2ccccc2)nnc1Sc1ccc([N+](=O)[O-])c(C#N)c1,5.75%,6.38%,3.87%
Oc1ccc2ccccc2c1C=NNc1nc(=Nc2ccccc2)[nH]c(=Nc2ccccc2)[nH]1,3.37%,3.44%,2.92%
CC(C)CNCc1cccc(-c2cccc(CN(CCCN3CCN(C)CC3)C(=O)Nc3ccccc3)c2)c1,0.02%,-1.73%,0.33%
COc1ccccc1NC(=O)Nc1ccc(-c2cccc(-c3nc4ccccc4[nH]3)c2)cc1,3%,2%,3.27%

SMILES,inhibition [1],inhibition [2],inhibition [3]
Cc1noc(-c2ccccc2)c1NC(=O)NC1CCN(CCCCCNC(=O)/C=C/c2ccc(Cl)c(Cl)c2)CC1,4.35%,5.32%,3.4%
CCc1c(C(=O)NC2CCC(N3CCC(c4ccccc4OC)CC3)CC2)[nH]c2ccc(OC)cc12 (stereo not given),1.56%,2.5%,0.22%
Cn1ccnc1CCC(=O)Nc1ccc(Cl)cc1C(=O)Nc1ccc(Cl)cc1,2.75%,1.39%,2.79%
COc1ccccc1Cc1nc2ccccc2nc1SCC(=O)Nc1cccc(C(F)(F)F)c1,3.27%,3.21%,1.7%
O=C(Cc1ccccc1)NC1CCN(c2ccnc3cc(Cl)ccc23)C1 (stereo not given),2.05%,2.03%,3.56%
COc1ccc(-c2cnc3ccc(NCc4ccc(S(N)(=O)=O)cc4)nn23)cc1,3.11%,3.14%,12.6%
O=C(Nc1cccc(Cl)c1)N(CCCn1ccnc1)Cc1csc(-c2ccc(CNCc3ccccc3)cc2)n1,5.54%,3.76%,4.27%
COc1ccc(-c2nc(NC(=O)CS(=O)(=O)c3ccc(OC)cc3)sc2C)cc1,2.15%,2.85%,3.47%
CCCCCC(C)C(C)c1cc(O)c2c(c1)OC(C)(C)CC2c1cc[n+]([O-])cc1 (stereo not given),3.19%,4.07%,4.64%
COC(=O)Nc1cc(C(F)(F)F)ccc1N1CCCC(NS(=O)(=O)c2ccc(C(C)(C)C)cc2)C1 (stereo not given),10%,12.2%,7.77%
O=C(Nc1cccc(CCNCc2ccccc2)c1)Nc1cccc2ccccc12,10.3%,11%,10.9%
COc1cc(CNc2ncc(-c3ccsc3)c(-c3nccs3)n2)cc(OC)c1,1.79%,1.49%,-0.78%
Cc1cccc2nc(-c3cccc(-c4cccc(NC(=O)c5cccnc5Cl)c4)c3)[nH]c12,1.25%,2.51%,3.23%
C=C[C@H]1CN2CC[C@H]1C[C@H]2[C@H](O)c1ccnc2ccc(OC)cc12,7.23% and -4.42% and 0.77%,6.11% and -3.17% and 2.26%,-0.01% and 5.72% and -2.15%
C=CCn1c(Sc2ccc(C#N)c([N+](=O)[O-])c2)nnc1-c1cc(OC)cc(OC)c1,12.5%,13.4%,10.9%
COc1cc(NC(=O)c2sc(-c3ccc(Cl)cc3)cc2NC(=O)c2cccnc2)ccc1OCCN1CCCC1,4.28%,4.76%,6.19%
COc1cc(Cc2cnc(N)nc2N)c2ccsc2c1OC,4.16%,3.31%,1.58%
